# Test results: PubChem BioAssay AID2410 (Southern Research Specialized Biocontainment Screening …, 2010)
# The campaign covered roughly 2,500 compounds. About 2,100 (84%) were called active.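 How the source made its calls: active means toxic compounds, whose cell viability fell below 70% of untreated control cells; inactive means the rest.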 So high a share suggests a set chosen from earlier hits. Only a sample is shown. Measured potencies and affinities stand elsewhere.
# Test: viability of uninfected HEp-2 cells – cell-based, HTS, cytotoxicity control for RSV inhibitor project, dose response (AID 2410);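 further: cells exposed to compound for six days before readout; 100% = median signal of untreated cell control wells on each plate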
# Details: HEp-2 viability, luminescence, cytotoxicity counter-screen; series mostly up to 50 µM; viability: at the top concentration
row,SMILES,viability
1,CC(=O)N1N=C(c2ccc(C)cc2)OC1c1cccnc1 (configuration not stated),87.4% (inactive)
2,OCc1cn(-c2ccccc2)nc1-c1ccc(Br)cc1,110% (inactive)
3,COc1ccc(-c2nn(-c3ccccc3)cc2/C=N/O)cc1,90.4% (inactive)
4,CC(Oc1ccc(F)cc1)C(=O)Nc1ccc2ccccc2c1 (configuration not stated),91.2% (inactive)
5,O=[N+]([O-])c1ccc(N/N=C/c2ccccc2)cc1,106% (inactive)
6,Cc1c(C)n(C)c2ccc([N+](=O)[O-])cc12,76.4% (inactive)
7,O=c1c2sccc2n(Cc2cc(=O)n3ccccc3n2)c(=O)n1-c1ccccc1,107% (inactive)
8,CN(Cc1nc2ccccc2c(=O)[nH]1)C(=O)c1cc(C2CC2)nn1-c1ccccc1,74.9% (inactive)
9,CCN(Cc1nc2ccccc2c(=O)[nH]1)C(=O)c1cc(C2CC2)nn1-c1ccccc1,75.5% (inactive)
10,COc1ccccc1/C=C/C(=O)NCC(=O)N/N=C(/C)c1ccc(Cl)cc1,74.3% (inactive)
11,Cc1nn2c(-c3ccc(F)cc3)ccnc2c1Br,99.9% (inactive)
12,CC(=O)c1sc(-c2ccccc2Cl)nc1C,92.1% (inactive)
13,O=C(Nc1ccon1)c1ccc(N2CCCCC2)c([N+](=O)[O-])c1,73% (inactive)
14,c1csc(-c2nc3c4ccccc4c4ccccc4c3[nH]2)c1,75% (inactive)
15,Cc1c(SCCO)c(=O)[nH]c2cc3c(cc12)OCO3,84% (inactive)
16,O=C(/C=C/c1ccc(O)c(O)c1)O[C@@H]1C[C@](O)(C(=O)O)C[C@@H](O)[C@H]1O,93.9% (inactive)
17,COc1ccc2cc(CN(CCc3ccccc3)Cc3nnnn3Cc3ccco3)c(=O)[nH]c2c1,82.5% (inactive)
18,CCOC(=O)c1c(C)[nH]c(C(=O)COC(=O)C2(C)CC2(Cl)Cl)c1C (configuration not stated),79.6% (inactive)
19,O=c1nc(Nc2ccc(OCc3ccccc3)cc2)sc2ncccc12,73.7% (inactive)
20,Cc1csc(N(C)C(=O)CSc2nnc(COc3ccccc3C)o2)n1,97.9% (inactive)
21,COC(=O)c1ccc(NC2c3ncccc3C(=O)N2Cc2cccs2)cc1 (configuration not stated),88.2% (inactive)
22,Cc1[nH]c2ccccc2c1C(=O)CSc1ccccn1,91.8% (inactive)
23,CSc1nc2ccc(Nc3nc(N4CCOCC4)nc(N4CCOCC4)n3)cc2s1,82.1% (inactive)
24,Cc1ccc(Nc2nc(N3CCOCC3)nc(N3CCOCC3)n2)cc1Cl,107% (inactive)
25,O=C(c1ccccc1Cl)N1CCN(c2ccccn2)CC1,78.8% (inactive)
26,CSc1nnc(Cn2c(=O)sc3ccccc32)n1CCc1ccccc1,97.2% (inactive)

row,SMILES,viability
1,CCOC(=O)CSc1nnc(CNC(=O)c2ccc([N+](=O)[O-])cc2)n1C,105% (inactive)
2,C#CCOCCOCCOCCNc1nc(N2CCN(C(=O)CCCCCCCCCCNC(=O)[C@@H]([C@H](C)O)n3cc(C)nn3)CC2)nc(N2CCN(C(=O)CCCCCCCCCCNC(=O)[C@@H]([C@H](C)O)n3cc(C)nn3)CC2)n1,77.9% (inactive)
3,Cc1ccccc1NC(=O)COC(=O)Cc1ccsc1,95.5% (inactive)
4,COc1ccc(S(=O)(=O)N2CCN(CCO)CC2)cc1-c1nnc2c3ccccc3c(C)nn12,105% (inactive)
5,Cc1cc(N2C(=O)CC(N3CCN(c4ccc(C(=O)c5cccs5)cc4)CC3)C2=O)no1 (configuration not stated),77% (inactive)
6,C/C(=N/OCO/N=C(/C)c1ccc(F)cc1)c1ccc(F)cc1,115% (inactive)
7,O=c1c(OC2OC(CO)C(O)C(O)C2OC2OC(CO)C(O)C(O)C2OC2OC(CO)C(O)C(O)C2O)c(-c2ccc(O)c(O)c2)oc2cc(O)cc(O)c12 (configuration not stated),81.7% (inactive)
8,CCC(=O)Nc1ccc(C(=O)OCc2ccccc2Cl)cc1,121% (inactive)
9,Cc1ccc(-n2c(=O)c3sccc3n(Cc3cc(=O)n4ccccc4n3)c2=O)cc1F,115% (inactive)
10,COc1ccc(Br)cc1/C=C/C(=O)Nc1ccc2ccccc2c1,79% (inactive)
11,CCOc1cc(/C=N\Nc2nc(Nc3ccccc3)nc(N3CCOCC3)n2)ccc1OC(=O)c1ccco1,72.7% (inactive)
12,S=C(NCCc1ccccc1)N/N=C/c1cccc(Cl)c1Cl,74.4% (inactive)
13,c1ccc2c(c1)OCCc1c-2[nH]c2ccccc12,99.2% (inactive)
14,COC(=O)c1ccc(Cn2c(CN3CCOCC3)nc3ccccc3c2=O)o1,116% (inactive)
15,CCn1c(=NC(=O)c2ccco2)sc2cccc(F)c21,91.8% (inactive)
16,CC(=NCc1ccco1)C1=C(O)c2ccccc2C1=O,99% (inactive)
17,Cn1nnc(-c2ccc(OCc3ccccc3F)cc2)n1,96.7% (inactive)
18,CC/C(=N\Nc1ccc([N+](=O)[O-])cc1)c1ccccc1,112% (inactive)
19,COC(=O)c1cc2n3ccccc3c(C)c(-c3ccccc3)c-2c1C(=O)OC,92% (inactive)
20,CCOc1ccc2nc(NC(=O)C(CCSC)NS(=O)(=O)c3cccs3)sc2c1 (configuration not stated),96% (inactive)
21,O=C(CSc1ccccn1)Nc1nc2c(ccc3ccccc32)s1,85.2% (inactive)
22,COc1ccc(Cn2c(-c3ccccc3C)nc3c(c(=O)c4ccccc4n3C)c2=O)cc1,99.4% (inactive)
23,COCCn1c(-c2cccc(Br)c2)nc2c(c(=O)c3ccccc3n2C)c1=O,81.5% (inactive)
24,Cc1ccc(-c2nc3c(c(=O)c4ccccc4n3C)c(=O)n2Cc2ccco2)cc1,86.8% (inactive)
25,COCCn1c(-c2ccccc2Cl)nc2c(c(=O)c3ccccc3n2C)c1=O,74.5% (inactive)
26,Nn1c(COc2ccccc2)nc2ccccc2c1=O,88.4% (inactive)
